Experimental data: the supplement of paper PMC11417369
± gives the standard deviation of the averaged measurements. Over roughly 25,000 sequences, “ln(normalized median fluorescence intensity)” has its median near 8.9; the highest 2% begin near 10. The full list was thinned out, with the highest values kept by preference.

The sequences below were run on PfAP2-LT AP2 domain (GST-tagged) (assay: gcPBM binding intensity (ln(normalized median fluorescence intensity)); higher = stronger DNA binding).
Outline: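 GST-fused DNA-binding domains of P. falciparum, expressed in E. coli, were applied at about 25 μg on average for 1 h to an Agilent 4 × 180k array of primer-extended double-stranded 36-bp intergenic genomic probes and negative controls. Binding intensity is the highest Masliner-normalised natural-log median intensity across replicate spots of either probe orientation, measured with Alexa488 anti-GST antibody and a 488 nm scan.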

Point of comparison: “TTTATTATCTTATTCACACACATATATAAATATGTA [CACACA_site7369]”, “gcPBM binding intensity (ln)” value 9.06 ± 0.42. Against it:
- ACAAGGAATATATAAGATAATTTTAAATATAACACG [CACACA_negctrl_site1734] — within error, 8.73 ± 0.51
- AAAAAAAGTAAATGTTGTACTATAATATGTAATATA [XGTACX_site7966] — within error, 8.63 ± 0.55
- ATATATATATATATATATATATATATATTTATATAT [GTGCAC_negctrl_site180] — within error, 9.39 ± 0.042
- AAAAAGAAAAAAAAATGTACATAAAGTCTAATGATA [XGTACX_site4781] — within error, 8.78 ± 0.49
- AAAAATTAAAAGAAAATACACACCTGTGGGTGCTTA [CACACA_site1988] — within error, 8.54 ± 0.47
- TTAATTTTTTTTTAAACACACATTTTTTTATTTAAG [CACACA_site2738] — within error, 8.42 ± 0.54
- TATGAAAAAAAAAAAAAAAAAAAAAAAAAAAAAAAA [XGTACX_negctrl_site587] — lower, 8.02 ± 0.15
- TATATATTCATATGTTGTACATAAATACAAATAAGA [XGTACX_site5602] — within error, 8.69 ± 0.44
- ATATAAGTATAATTATGTACTTATACTTATATAAAT [XGTACX_site5585] — within error, 8.62 ± 0.41
- TTGGCATACAGACACACACACACACCCCCACATATA [CACACA_site590] — higher, 10.09 ± 0.085
- AAAAATATTTTGGTTTGTACATATATTTTTACAATA [XGTACX_site8691] — within error, 8.61 ± 0.34
- ACGATGTTCATCACTACACACACAAAGAAATATATA [CACACA_site8859] — within error, 9.26 ± 0.37
- CACACGCACGGACACACACACATATAAAATCTATAT [CACACA_site6428] — within error, 9.85 ± 0.57
- TACACAGACGGACACACACACACACTAGAAAAAAAA [CACACA_site4435] — higher, 10.1 ± 0.59
- CACGCGCCCGGACACACACACACACCCATATATATA [CACACA_site5251] — higher, 10.2 ± 0.57
- CACAGACACGGACACACACACACACCCATATATATA [CACACA_site4354] — higher, 10.1 ± 0.32
- AGCACAGACGGACACACACACACACCCACAGACACA [CACACA_site4358] — higher, 10.1 ± 0.23
- ACTTGACACGGACACACACACATATATAAAAAAAAA [CACACA_site4576] — within error, 9.53 ± 0.51
- CGTGGGAGCGGACACACACACACACCCATATATATA [CACACA_site4340] — within error, 9.86 ± 0.41
- AAAACACGCGGACACACACACACACGCCCACATATA [CACACA_site7105] — higher, 10.1 ± 0.33
- CACAGACACGGACACACACACACACCGATATATATA [CACACA_site4353] — higher, 9.88 ± 0.24
- TACAAAAGTTAAACATGTACTTAATTATATGTTTTT [XGTACX_site2852] — within error, 8.57 ± 0.44
- TTCTTAATTTAAAATTGTACTTAAGTAATACTTATG [XGTACX_site3928] — within error, 8.49 ± 0.57
- TTGTTTCCGATGAAAGAAAGGAAATTATAATATATC [GTGCAC_negctrl_site516] — within error, 8.43 ± 0.44
- AAGTAATCATCATAAAGTACTAAATTATATTGTCAA [XGTACX_site5841] — within error, 8.67 ± 0.37
- TATAAACAGACGAAAACACACATATGTAAATATATA [CACACA_site4428] — within error, 9.15 ± 0.44
- TGTTTTTTATATTACTGTACATGTTTTGGAATAATA [XGTACX_site4716] — within error, 8.75 ± 0.4
- ATGAACAAGGGGCACACACACATTATGACTAATTTA [CACACA_site3204] — within error, 9.6 ± 0.45
- TTTAAATATTTTATAGCATGCTACCAATATGTATAT [TGCATGCA_site291] — within error, 8.83 ± 0.52
- TAGTGTGCCAAATTAGCACACACATATATACATGAA [CACACA_site8910] — within error, 9.6 ± 0.36
- TCTTTTTCTTGACGAGTGCAAAAATTGTGTTTGAAA — within error, 8.48 ± 0.35
- TCGTAAACATATTGAAAAATATAAAAAGGGGTAATA [CACACA_negctrl_site619] — within error, 8.71 ± 0.56
- CTGAAGGAAAAAGAAAGTACTTTTTTTTTTTTGAAG [XGTACX_site5973] — within error, 8.22 ± 0.68
- CAAGCACCCAGACACACACACACACCCACACCCACA [CACACA_site369] — higher, 10.1 ± 0.47
- TTGGCATACGGACACACACACACACCCAGACATATA [CACACA_site4492] — higher, 9.84 ± 0.18
- ATCAAGCACGGACACACACACACACCCAGACCCCCA [CACACA_site4360] — higher, 10.19 ± 0.099
- CACAGACACGGACACACACACACACCCAGACACATA [CACACA_site4357] — higher, 10.1 ± 0.43
- TTTATTTTATCATTTGCACACGCACCCAGACATAAA [CACACA_site4347] — within error, 9.19 ± 0.35
- TTCTATTTTAATATCTGTACATAATAAAGATCCATT [XGTACX_site1142] — within error, 8.46 ± 0.49
- ACATTATATTTGGACTGTACTAATATATTGTTATAT [XGTACX_site5573] — within error, 8.91 ± 0.42
- GCTTATTAATATCATACACACATAGATATATTTATA [CACACA_site3104] — within error, 8.91 ± 0.39
- TATATGTTATATTGGACACACACAATAAACATTATG [CACACA_site8480] — within error, 9.21 ± 0.38
- AACCAGTTGATGTGTACACATATAGTAATAATTTTA [CACACA_site5564] — within error, 9.16 ± 0.52
- TAAAATTATTAATGAGTGCATTATAAAATCTATATA [GTGCAC_site9493] — within error, 8.38 ± 0.46
- ATATTTTCCCTTTATAGGAGCACAAAAATTAAATGT [CACACA_negctrl_site1114] — within error, 8.46 ± 0.35
- AGGAAATGTTTATATACATGCATAATTAAATATAAT [TGCATGCA_site672] — within error, 8.74 ± 0.46
- AGAAAAAAACAACATGCACACGCACCCACAAAAAAA [CACACA_site7908] — within error, 9.51 ± 0.28
- AAAAAAAAAACAAATACACACGCACCCAAAAAAAAA [CACACA_site8166] — within error, 9.61 ± 0.18
- AAAAAAAACAAATACACACGCACACCGAAAAAAAAA [CACACA_site803] — within error, 9.6 ± 0.39
